Rows were chosen to be rich in hits. Some 3% of all compounds tested hit in one or more screens of this group.
p53null 39C tox – qHTS Screen for Compounds that Selectively Target Cancer Cells with p53 Mutations: Cytotoxicity of p53 Null Cells at the Nonpermissive Temperature. H1299 p53-null (neo) cells, 39C, ATPlite viability, 24 h. Potency, µM (top dose mostly 46.1 µM), for the others: at the highest dose activity, negative = cell killing, actives largely listed as cytotoxic. 55,000 tested, 0.97% active. AID 904, 2007;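 further: potency means the concentration at half of the fitted maximal effect; 0% = DMSO only and -100% = full killing by 100 µM tamoxifen; nearly all actives have a fitted effect of over 50% in size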
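Luminescent ATP signal reported cell survival after H1299 lines (neo, p53 null; or p53 A138V) received up to 46 uM compound and 24 hr incubation at 39C.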
p53null 32C tox – qHTS Screen for Compounds that Selectively Target Cancer Cells with p53 Mutations: Cytotoxicity of p53 Null Cells at the Permissive Temperature | H1299-neo p53 null cells, ATP luminescence, 24 h, 32C | Potency, µM (series often up to 46.1 µM), inactives show at the highest dose activity change, negative = cytotoxicity, usual class: cytotoxic | 55,000 tested, 0.62% active | AID 903, 2007;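 further: potency means the concentration at half of the fitted maximal effect; 0% = DMSO only and -100% = full killing by 100 µM tamoxifen; nearly all actives have a fitted effect of over 55% in size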
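H1299-neo, 600 cells/well; overnight 37C; cpd up to 46 uM, 24 h at 32C; ATPlite luminescence after 20 min RT; normalized to DMSO (0%) and tamoxifen 100 uM (100% kill); Hill-fit AC50.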
PMP22 txn – Cell-based coincidence reporter assay to measure PMP22 gene transcription in S16 Pmp22-F2sN cells - Primary screen; Potency, µM (top dose mostly 57.5 µM), inactives show at the top dose activity change, negative = inhibition, actives largely listed as inhibitors; 43,000 tested, 2% active; S16 Pmp22-F2sN Schwann cells, FLuc/NLuc coincidence luminescence, 24 h; active means clear falling dose curves in both reporters; inconclusive means both reporters move, but less clearly or upward; inactive means either reporter flat; the % is the NLuc reporter signal; further: potency means the concentration at half of the fitted maximal effect; on the % scale 0 is the no-effect control and ±100 the full control effect
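Schwann cells carrying the coincidence reporter were exposed to library compounds for 24 h at 37C, then lysed and read for FLuc and, after quenching, NLuc luminescence on a CCD imager.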
S16 viability – Cell viability qHTS assay in S16 Pmp22-F2sN cells; Potency, µM (top dose mostly 57.5 µM), without a hit: top-dose activity change, negative = cytotoxicity, hits mostly cytotoxic; S16 Pmp22-F2sN Schwann cells (luciferase reporters placed in the Pmp22 gene) viability, CellTiter-Glo, 24 h; 43,000 tested, 0.48% active; further: potency means the concentration at half of the fitted maximal effect; on the % scale 0 is the no-effect control and ±100 the full control effect; nearly all actives have a fitted effect of over 65% in size
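CellTiter-Glo counter-screen, qHTS, 1536-well. Cells: S16(c9) Pmp22-F2sN, 500-1,000/well in DMEM + 10% FBS. Cpd 23 nL pin transfer, 24 h, 37C/5% CO2. Read: luminescence, CCD imager.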
mTORC1 inh – Acumen qHTS Assay for Inhibitors of the mTORC1 Signaling Pathway in MEF (Tsc2-/-, p53-/-) Cells: Sytravon. Potency, µM (doses to about 38.3 µM), for inactives: at the top dose activity change, negative = inhibition, usual class: inhibitors. AID 493208, 2011. Tsc2-/- p53-/- MEF, phospho-rpS6 immunofluorescence/PI, 24 h. 44,000 tested, 0.78% active;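 further: potency means the concentration at half of the fitted maximal effect; plate controls were DMSO for no effect and rapamycin for full effect; nearly all actives have a fitted effect of over 50% in size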
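Compounds act on Tsc2-/-, p53-/- fibroblasts carrying an empty vector for 24 h before fixation and dual staining for phospho-S6 and DNA (propidium iodide). Values are percentages of cells above a rapamycin-defined pS6/PI threshold.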
SKOV3 invasion – Primary qHTS assay for Inhibitors of ovarian cancer metastasis using an organotypic tumor microenvironment (TME) model; SKOV3ip1-GFP adhesion/invasion on 3D omental model, fluorescence; Potency, µM (top dose mostly 45.8 µM), for inactives: top-dose activity change, negative = inhibition, hits mostly inhibitors; 46,000 tested, 0.1% active; AID 1963576, 2024;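 further: potency means the concentration at half of the fitted maximal effect; plate controls were DMSO wells for no effect and tomatine positive control wells for full effect; nearly all actives have a fitted effect of over 65% in size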
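A 3D layer of primary human omental fibroblasts, mesothelial cells, fibronectin and collagen I, grown 48 hr, received SKOV3ip1-GFP cells in serum-free medium plus compounds at 0.36-46 umol/L. After 2 hr RT and 16 hr 37 C, fixed adherent GFP cells were counted; normalized to DMSO and tomatine.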
NLuc sat counter – Biochemical NLuc saturation counterscreen for small molecule modulators of PMP22 gene expression - Nano-Glo assay; Secreted NLuc enzyme (filtered S16 cell medium), Nano-Glo luminescence; 690 tested, 4% active; shares compounds with PMP22 txn; Potency, µM (titrated, usually from 57.5 µM), inactives show top-dose activity change, negative = inhibition, usual class: inhibitors; further: potency means the concentration at half of the fitted maximal effect; on the % scale 0 is the no-effect control and ±100 the full control effect
NLuc Km counter – Biochemical coelenterazine-based NLuc counterscreen for small molecule modulators of PMP22 gene expression - Km assay; shares compounds with PMP22 txn; secreted NLuc enzyme, coelenterazine luminescence, Km conditions; Potency, µM (series often up to 57.5 µM), inactives show at the top dose activity change, negative = inhibition, hits mostly inhibitors; 690 tested, 5% active; further: potency means the concentration at half of the fitted maximal effect; on the % scale 0 is the no-effect control and ±100 the full control effect
FLuc counter – Biochemical FLuc counterscreen for small molecule modulators of PMP22 gene expression. shares compounds with PMP22 txn. purified P. pyralis FLuc, luminescence, 10 min. Potency, µM (highest dose often 57.5 µM), for the others: at the top dose activity, negative = inhibition, most hits filed as inhibitors. 690 tested, under 10 active; further: % of control where 0% means no effect
Target sequence (P08659 whole entry, looked up): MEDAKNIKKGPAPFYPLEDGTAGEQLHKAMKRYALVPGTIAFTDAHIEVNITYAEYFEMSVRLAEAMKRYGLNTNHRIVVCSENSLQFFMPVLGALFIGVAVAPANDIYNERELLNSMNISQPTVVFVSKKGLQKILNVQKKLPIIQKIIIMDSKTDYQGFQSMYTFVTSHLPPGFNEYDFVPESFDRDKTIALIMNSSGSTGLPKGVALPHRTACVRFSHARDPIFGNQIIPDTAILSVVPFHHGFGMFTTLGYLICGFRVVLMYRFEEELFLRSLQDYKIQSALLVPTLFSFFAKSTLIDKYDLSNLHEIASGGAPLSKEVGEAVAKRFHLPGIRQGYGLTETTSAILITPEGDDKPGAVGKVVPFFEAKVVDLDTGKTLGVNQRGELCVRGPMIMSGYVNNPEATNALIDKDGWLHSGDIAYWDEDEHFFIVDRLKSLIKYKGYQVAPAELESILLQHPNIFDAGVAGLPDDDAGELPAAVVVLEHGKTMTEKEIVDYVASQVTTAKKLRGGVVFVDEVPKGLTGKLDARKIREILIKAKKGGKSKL
S16 viab conf – Cell viability qHTS assay in S16 Pmp22-F2sN cells - Confirmatory screen. Potency, µM (top dose mostly 57.5 µM), for the others: top-dose activity change, negative = viability loss, most hits filed as cytotoxic. 690 tested, 7% active. AID 1508641, 2021. S16 Schwann cells viability, CellTiter-Glo ATP luminescence, 24 h. shares compounds with PMP22 txn; further: potency means the concentration at half of the fitted maximal effect; on the % scale 0 is the no-effect control and ±100 the full control effect
PMP22 txn conf – Cell-based coincidence reporter assay to measure PMP22 gene transcription in S16 Pmp22-F2sN cells - Confirmatory screen; 690 tested, 22% active; S16 Schwann cells Pmp22-F2sN, dual luciferase, 24 h; Potency, µM (doses to about 57.5 µM), inactives show at the highest dose activity change, negative = inhibition, hits mostly inhibitors; shares compounds with PMP22 txn; AID 1508646, 2021; active means clear falling dose curves in both reporters; inconclusive means both reporters move, but less clearly or upward; inactive means either reporter flat; the % is the FLuc reporter signal; further: potency means the concentration at half of the fitted maximal effect
PMP22 prot conf – Cell-based HiBiT reporter assay to measure PMP22 protein expression in S16 Pmp22-HiBiT cells - Confirmatory screen; shares compounds with PMP22 txn; S16 Schwann cells Pmp22-HiBiT, luminescence, 48 h; Potency, µM (doses to about 27.9 µM), for inactives: at the highest dose activity change, negative = inhibition, most hits filed as inhibitors; 95 tested, under 10 active; AID 1508647, 2021
* marks the source's active call; other numbers are inactive results; i = inactive; u = inconclusive; x = not tested or not shown. Unless noted, the call rests on the fitted dose curve; in most records, active means well fitted curve in the direction sought with a large enough effect; inconclusive means small, poorly fitted or top-dose-only effect, or another doubt; inactive means no such curve, though single readings can be large; an effect the other way counts as inactive or inconclusive.

SMILES | p53null 39C tox | p53null 32C tox | PMP22 txn | S16 viability | mTORC1 inh | SKOV3 invasion | NLuc sat counter | NLuc Km counter | FLuc counter | S16 viab conf | PMP22 txn conf | others
COC(=O)c1c(-c2ccc(Cl)cc2)noc1N1CCN(c2cccc(OC)c2)CC1 | 11% | -6% | 7µM* | u | 4% | -23% | u | -5% | 4% | 5% | 12µM*
Cn1c(-c2cccc(Br)c2)cnc1NCc1cccc(F)c1 | -21% | -24% | u | -11% | u | -1% | -11% | u | 1% | -21% | -27%
CCC1CCCCN1CCCNC(=O)c1ccc2c(c1)N(Cc1ccccc1F)C(=O)c1ccccc1S2(=O)=O (stereo unspecified) | u | -2% | 8.9µM* | u | u | -17% | -21% | 4% | -14% | u | u
COc1ccc(-c2cc(C(=O)Oc3ccc(C)c(C)c3)c3ccccc3n2)cc1 | 2% | -17% | -19% | 0% | 14% | i | x | x | x | x | x
CCOc1ccccc1C(=O)Nc1c(C(=O)Nc2ccc(F)cc2)oc2ccccc12 | 30% | 8% | 4.1µM* | 20% | -17% | -10% | u | -7% | -7% | -3% | 5.6µM*

Compound activity: PubChem, National Center for Advancing Translational Sciences (NCATS)
